Hits are enriched below; roughly 3.1% of the tested compounds scored in any of these assays.
SIRT5 block = inhibitors of human sirtuin-5 desuccinylase | Q9NXA8 | Purified SirT5, succinyl-peptide AMC, trypsin-coupled fluorescence | inhibition, % at 15 µM | 330,000 compounds, 1.1% hits | AID 652115; in the data active = inhibition above about 15%
ERAP1 inh = blocks human ERAP1 aminopeptidase activity. Q9NZ08. recombinant ERAP1, Leu-AMC fluorescence, 60 min. inhibition, % at 10.7 µM. 340,000 compounds, 0.15% hits;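 active = mean replicate inhibition of at least 30%, or all replicates individually reaching that 30% level; inactive = mean below 30% and not every replicate reaching it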
FGF22 binding = shifts melting point of recombinant human FGF22 | Q9HCT0 | recombinant FGF22 thermal shift, SYPRO orange fluorescence; percent of sucrose octasulfate shift, DMSO zero | activity (Tm shift, normalised), % at 9.99 µM | 340,000 compounds, 1.5% hits;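 active = mean Tm shift, scaled 0 neutral to 100 positive control, at about 1.3% or above, every replicate too, limit read from the data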
Casp6 inh = caspase-6 (human) enzyme inhibition | P55212 | purified caspase-6, Z-VEID-R110 cleavage fluorescence | inhibition, % at 12.5 µM | 350,000 compounds, 0.53% hits | AID 686996;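 active = mean inhibition across replicates at least about 35%, with every replicate also reaching that limit, limit read from the data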
Each line names hits and unclear results; the compound was inactive in the other large screens; ! = not active in a repeat.

C[C@H](CO)N1C[C@H](C)[C@H](CN(C)C(=O)NC2CCCCC2)Oc2ccc(NC(=O)Nc3cccc4ccccc34)cc2C1=O	none (no result: SIRT5 block)
C[C@@H]1CN([C@H](C)CO)C(=O)Cc2cc(NS(C)(=O)=O)ccc2O[C@@H]1CN(C)C(=O)Nc1ccc(C(F)(F)F)cc1	none
C/C=C/c1ccc([C@@H]2[C@@H](CO)N(C(C)=O)C23CN(C(=O)c2ccccc2)C3)cc1	none
O=C(NC(=S)NC1CCS(=O)(=O)C1)c1ccccc1 (stereo not given)	none
Cc1noc(C)c1NC(=O)N(C)C[C@@H]1Oc2ccc(NS(=O)(=O)c3cn(C)cn3)cc2CC(=O)N([C@@H](C)CO)C[C@@H]1C	none
COc1ccccc1N(C(C)=O)C1=C(Cl)C(=O)c2ccccc2C1=O	ERAP1 inh 60.5 (no result: SIRT5 block)
COC(=O)[C@H]1[C@H](CO)[C@H]2Cn3c(cccc3=O)[C@H]2N1CC1CCOCC1	Casp6 inh 70
Brc1cccc(CNCCCN2CCOCC2)c1	none
O=C(N[C@H]1CC[C@@H](CCNS(=O)(=O)c2ccc(Cl)cc2)O[C@@H]1CO)c1cccc(F)c1	none
COC(=O)[C@]12C[C@H](CC(=O)NCc3cccs3)C(=O)N(Cc3ccccc3)C1=C[C@H](C1CCCC1)O[C@@H]2C	none (no result: SIRT5 block)
Cc1cccc(C)c1NC(=O)C1=C(O)c2sccc2N(C)S1(=O)=O	SIRT5 block 21
Cc1cc(-c2cc(C(=O)O)c3ccccc3n2)c(C)s1	FGF22 binding 44
Clc1cccc(-c2ccc3ncnc(NCc4cccnc4)c3c2)c1	none
Cc1nnc(SCc2cc([N+](=O)[O-])cc3c2OCOC3)n(N)c1=O	FGF22 binding 43
CSc1nc2c([nH]1)c(=S)n(C)c(=O)n2C	FGF22 binding 43 (no result: SIRT5 block)
CCS(=O)(=O)Nc1ccc2c(c1)C(=O)N(C)C[C@H](OC)[C@@H](C)CN(C(C)=O)[C@H](C)CO2	none
C=CCOc1c(/C=N\NC(N)=O)cccc1OC	none
C[C@H](CO)N1C[C@H](C)[C@@H](CN(C)Cc2ccc(C(F)(F)F)cc2)OCCCC[C@H](C)Oc2ccc(NS(=O)(=O)c3cccs3)cc2C1=O	SIRT5 block 20.8
N#C[C@H]1[C@@H](c2ccccc2)[C@H](CO)N1C(=O)CCN1CCCCC1	none
COCCNC(=O)[C@H]1[C@H](CO)[C@H]2Cn3c(ccc(-c4ccc(OC)cc4)c3=O)[C@@H]1N2C(=O)NC(C)C	none
CCCCN(C)CCNC(=O)c1ccc(Cn2c(=S)[nH]c3ccc(Br)cc3c2=O)cc1	SIRT5 block 49
CC(C)Cc1cc(C(=O)N2CCC(N3CCC(C(=O)N4CCCC4)CC3)CC2)n[nH]1	none
O=C(CCN1C(=O)S/C(=C\c2ccccc2)C1=O)N1CCCCC1	none
C[C@H]1CN([C@@H](C)CO)C(=O)c2cc(NC(=O)CCCCCC(=O)Nc3ccccc3N)ccc2O[C@H]1CN(C)Cc1ccc(Oc2ccccc2)cc1	SIRT5 block 17 (no result: FGF22 binding)
COc1ccc(C(=O)Nc2cc(C)on2)cc1[N+](=O)[O-]	FGF22 binding 43
Cc1ccc(SCCC(=O)Nc2ccccc2Br)cc1	FGF22 binding 42.9
CC1CC2(C)Oc3ccccc3CC2C(C)C1CNCCCN(C)C (stereo not given)	FGF22 binding 43
C[C@@H]1CCCCO[C@@H](CN(C)C)[C@H](C)CN([C@H](C)CO)C(=O)c2cc(NS(=O)(=O)c3cccs3)ccc2O1	none
CC(C)CSc1n[nH]c(=S)s1	FGF22 binding 43
COCC(=O)N(C)C[C@H]1[C@H](c2ccccc2)[C@@H](CO)N1C(=O)Cc1ccncc1	SIRT5 block 20
O=S(=O)(c1ccc(F)cc1)N1CCCCN2[C@@H](CO)[C@@H](c3ccc(C#CC4CCCC4)cc3)[C@@H]2C1	SIRT5 block 22.8
C[C@H]1CN([C@@H](C)CO)C(=O)Cc2cc(NC(=O)C3CC3)ccc2O[C@@H]1CN(C)Cc1ccc(Cl)c(Cl)c1	none
C=CCn1c(C)cc(C2=NNC(=Nc3ccc(C)cc3)SC2)c1C	FGF22 binding 43
N#C[C@@H]1[C@H](c2ccc(C#CC3CCCC3)cc2)[C@H](CO)N1C(=O)Cc1ccccn1	none (no result: FGF22 binding)
O=C(CCNC(=O)c1ccc([N+](=O)[O-])cc1)Nc1ccc(N2CCOCC2)cc1N1CCOCC1	FGF22 binding 43
O=C(O)c1ccc(-n2[nH]c3c(c2=O)CCCC3)cc1	FGF22 binding 43.3
C[C@@H]1CN([C@H](C)CO)C(=O)c2cc(NS(=O)(=O)c3ccc(Cl)cc3)ccc2O[C@@H](C)CCCCO[C@H]1CN(C)Cc1ccc(C(F)(F)F)cc1	none
CCN(c1ccccc1)S(=O)(=O)c1ccc(OC)c(NC(=O)c2ccccc2OC)c1	none
COc1cccc(NC(=O)N(C)C[C@@H]2OCc3cn(nn3)CCCC(=O)N([C@H](C)CO)C[C@H]2C)c1	SIRT5 block 23.2!
Cc1cccc(N/C=C(\[N+](=O)[O-])S(=O)(=O)c2ccccc2)c1	SIRT5 block 39.5
O=S(=O)(NCc1cccnc1)c1ccc(Cl)cc1	Casp6 inh 47
O=C(Oc1c(Br)cc([N+](=O)[O-])cc1Br)c1cccnc1	FGF22 binding 44
COc1ccc(NC(=O)Nc2ccc3c(c2)[C@@H]2C[C@H](CC(=O)NC4CCCCC4)O[C@H](CO)[C@@H]2O3)cc1	none
O=C(c1cccnc1)C1CCCN(Cc2nc(Cc3ccccc3F)no2)C1 (stereo not given)	none
CC(C)NC(=O)N(C)C[C@H]1Oc2cc(C#CC(C)(C)O)ccc2S(=O)(=O)N([C@H](C)CO)C[C@H]1C	none
CC1=NN(c2ccccc2)C(=O)/C1=C\c1cn(-c2ccccc2)nc1C	none
Cc1[nH]ncc1Nc1c(C(C)C)cccc1C(C)C	Casp6 inh 55
COc1ccc([N+](=O)[O-])cc1/C=N/NC(=O)c1nonc1N	none (no result: Casp6 inh)
CCCCCN(C(=O)CCC(=O)OCC(=O)c1ccc(CCC)cc1)c1c(N)n(CCCC)c(=O)[nH]c1=O	SIRT5 block 30
O=C(c1ccc2c(c1)OCO2)N1CC(=O)N2[C@H](CO)[C@@H](c3ccc(C#CCC4CCCC4)cc3)[C@H]2C1	SIRT5 block 15.5
Cc1cc(=O)[nH]c(SCC(=O)NC(C)C2CC3CCC2C3)c1C#N (stereo not given)	FGF22 binding 44
O=C(CCN1C(=O)c2cccc3cccc(c23)C1=O)NCc1ccco1	FGF22 binding 44
CO[C@H]1CN(C)C(=O)c2cc(NC(=O)CC(F)(F)F)ccc2OC[C@H](C)N(C(C)=O)C[C@H]1C	none
Nc1ccc(C(=O)O)c(O)c1	SIRT5 block 15.4!
COc1ccc(NC(=O)Nc2ccc3c(c2)C(=O)N([C@H](C)CO)C[C@H](C)[C@@H](CN(C)S(=O)(=O)c2cn(C)cn2)OCCCC[C@H](C)O3)cc1	FGF22 binding 1.4 (no result: SIRT5 block, ERAP1 inh, Casp6 inh)
Cc1ccc(S(=O)(=O)Nc2ccc3c(c2)C(=O)N([C@@H](C)CO)C[C@@H](C)[C@@H](CN(C)Cc2ccc(-c4ccccc4)cc2)O3)cc1	SIRT5 block 16.5
CCOC(=O)c1nc(Nc2ccc(N3CCOCC3)cc2)c2ccccc2n1	none

Source: PubChem (Broad Institute)
